Data on 53 compounds can be found in ChEMBL document CHEMBL4513216, “Probing the Open Global Health Chemical Diversity Library for Multistage-Active Starting Points for Next-Generation Antimalarials” (ACS Infect Dis, 2020).

About 2,100 (3.2%) of roughly 65,000 compounds showed an effect of 50% or more. The median lay at about -52%. The entries come from a sample that favours strong results as a whole.

The subject of this test is Plasmodium falciparum. The test can be described thus: Screen against P. falciparum Asexual Blood Stage (ABS), at 5uM. The format is functional, Dd2. Particulars: tested at 5 uM.
Take `c1cnnc(N2CCCC2CNCc2nc(-c3ccoc3)no2)c1` (stereo not drawn): the INHIBITION was 35.2%. As for `Cc1nn(C)c(C)c1C1CCCN1Cc1cccc(OCC(N)=O)c1` (stereo not drawn), the INHIBITION is listed as -22.6%. For `O=C(C1CCOC1)N1CCC2(CCN(Cc3nccs3)CC2)CC1` (stereo not drawn) the value was -146%; for `CCOCC(O)CN1CCN(C(=O)c2ccc(N(C)C)nc2)CC1` (stereo not drawn), -72.5%; for `CC(C)C(=O)N1CCC2(CN(CC3CCCC3)C2)C1`, -67.5%.

Regarding `Cc1ccccc1OCC1CCCN(C(=O)CNC(=O)N(C)C)C1` (stereo not drawn), the INHIBITION was -158%.

As to `CNC(=O)c1nc(CN2CCOC(Cc3ccc(F)cc3)C2)no1` (stereo not drawn), the INHIBITION is 51.7%. Take `COc1cc(Oc2ccc(C(F)(F)F)cn2)ccc1CN1CCCC1`: the INHIBITION was 30.2%. `CC(=O)N1CCCC2(C1)CN(C(=O)C1CCCCC1)CCO2` (stereo not drawn): the INHIBITION was -104%. Turning to `CCCN1CCCn2c(nc(CNC(=O)c3nccn3C)cc2=O)C1`, the INHIBITION is -91.8%. `Cc1nc2ccccc2nc1CN1CCCC1Cn1cncn1` (stereo not drawn): the INHIBITION turned out to be 62.3%. As for `Cc1ccc(-n2cccn2)cc1S(=O)(=O)N1C[C@H](C2CC2)[C@@H](N)C1`, the INHIBITION is listed as 41.6%. As to `c1csc(-c2noc(CNCCn3cccn3)n2)c1`, the INHIBITION is recorded as -114%. Take `CC(CNC(=O)c1cc(Cl)ccc1F)N1CCCC1` (stereo not drawn): the INHIBITION was 12.4%. For `CN(C)CCC1CCCCN1Cc1cnc(-c2ccccn2)nc1` (stereo not drawn) the value was 38.9%. Turning to `N[C@@H]1c2ccccc2C2(CCN(c3ncccc3C(F)(F)F)CC2)[C@H]1O`, the INHIBITION is given as -6.42%. Take `CCOc1ccc(N(C)Cc2nnc(C3CC3)o2)cc1`: the INHIBITION is given as 61.5%. For `CCN(CC)c1ccc2ccc(C(=O)N3CCCCO3)cn12`, the INHIBITION is on record as 44.7%.

`CN1CC2(CCCN(c3nc(N)nc4c3CCCC4)C2)OC1=O` (stereo not drawn): the INHIBITION is recorded as -29.7%. For `CNC(=O)CNC1CC2(CCN(c3ncccn3)CC2)c2ccccc21` (stereo not drawn) the value was -84.5%; for `Cc1nn(C)c(N(C)C)c1CNC1CCc2c(F)cccc21` (stereo not drawn), -24.9%. `Cc1cc(C(C)C(=O)N2CCCN(Cc3cscn3)CC2)c(C)o1` (stereo not drawn): the INHIBITION was -136%.

As for `Cc1ccc(-n2ncc3c2CCCC3N)cc1C` (stereo not drawn), the INHIBITION was found to be 7.06%.

Turning to `CCOC(=O)N1CCc2ccccc2C12CCNCC2`, the INHIBITION worked out at 54.6%. For the compound `Cc1csc(Nc2cc(C3CN(C(C)C)C3)nc(C)n2)n1`, the INHIBITION is listed as -3.32%. On to `Cc1ccc(OCC(O)CN2CCc3c(ncn3C3CC3)C2)cc1` (stereo not drawn), for which the INHIBITION was determined as -28.3%.

Take `COc1ccccc1N1CCC(CNS(=O)(=O)c2c(C)nn(C)c2C)C1` (stereo not drawn): the INHIBITION is reported as -22.2%. For the compound `Cc1occc1C(=O)N1CCC2(CCN(Cc3ccccn3)C2=O)C1` (stereo not drawn), the INHIBITION is recorded as -30.7%. As to `O=c1cc(C2CCNCC2)nc(Cc2cccc(Cl)c2)[nH]1`, the INHIBITION is -25.9%. For the compound `CC(C)c1n[nH]c(C(=O)Nc2cc[nH]n2)c1Br`, the INHIBITION is listed as -208%.

Take `COc1ccc(NC2CCCN(Cc3cnc(N(C)C)s3)C2)cc1OC` (stereo not drawn): the INHIBITION is given as -54.2%. Turning to `Cc1ccc(C(=O)N2C[C@H]3CCC[C@@]3(COc3ccccn3)C2)nc1`, the INHIBITION is reported as 9.4%. Consider `CC1CCCCN1CCNC(=O)c1ccn(-c2ccc(F)cc2)n1` (stereo not drawn), for which the INHIBITION is 34.6%.

Regarding `Cn1cc(CN2CCOC(c3cccc(-c4cncnc4)n3)C2)cn1` (stereo not drawn), the INHIBITION is -54.2%. `CCN(CC)C(CNS(=O)(=O)c1ccc(C(=O)NC)cc1)c1ccco1` (stereo not drawn): the INHIBITION is given as -31.7%. With `CN(C)CC(=O)N1C[C@@H]2CC[C@H](Oc3ccccc3Cl)[C@@H]2C1`, the INHIBITION is on record as 63.7%. As to `COCC(=O)N[C@@H]1CN(Cc2ccc3c(c2)OCCO3)C[C@H]1O`, the INHIBITION is -66.5%. Consider `O=C(CC1CC1)NCc1cn2c(n1)CN(Cc1cccc(F)c1)CC2`, for which the INHIBITION is -52%. For the compound `CN1CCN(c2nccc(-c3cncnc3C3CCCCC3)n2)CC1`, the INHIBITION is 62.3%.

On to `COc1ccc(C2Nc3ccccc3C3=NCCCN32)cc1OC` (stereo not drawn), for which the INHIBITION is -62.4%. As to `CC1CCCN(CCNC(=O)c2ccn(-c3cccc(F)c3)n2)C1` (stereo not drawn), the INHIBITION is recorded as 68%. As to `COc1ccc(CC2(CO)CCN(c3cc(C(N)=O)ccn3)CC2)cc1`, the INHIBITION is on record as -129%. For the compound `Cc1cc(-c2nccs2)nc(C2CCN(Cc3ccncc3)CC2)n1`, the INHIBITION is on record as -25.9%. For `Fc1cccc(N2CCCC3(CN(Cc4ccco4)CCO3)C2)c1` (stereo not drawn) the value was 43.7%; for `O[C@@H]1C[C@H]2CN(CC3CCCCC3)[C@H](Cc3ccccc3)CN2C1`, 37.6%; for `CCOCc1nc(-c2ccc(F)cc2Cl)n(C)n1`, -121%.

Take `CN1CCN(c2ccc(Br)cc2NC(=O)c2ccco2)CC1`: the INHIBITION was 53%. As to `COC1CCN(C(=O)CCn2cccn2)CC1`, the INHIBITION turned out to be 53.1%. Regarding `COc1cccc(C2(C(=O)NC3CCc4nccn4C3)CCCC2)c1` (stereo not drawn), the INHIBITION worked out at 53.3%. For `CN(C)C1(CNC(=O)Cc2ccc(F)cc2)CCOCC1`, the INHIBITION is given as 0.427%. As to `CCN(C)C[C@@H]1CN(C(=O)c2cc(C(F)(F)F)n[nH]2)C[C@@H]1CO`, the INHIBITION is reported as -5.31%.

Consider `O=C1NCC2(CCCN(CCc3ccccc3)C2)Oc2ccccc21` (stereo not drawn), for which the INHIBITION amounted to 51.7%.

With `CN(C)C(=O)COc1ccccc1CN1CCCC2(C1)CN(C)C(=O)O2` (stereo not drawn), the INHIBITION is recorded as -37.9%.
